# Inconclusive results are not listed. Activity calls are given as the source filed them.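 Rule for the calls, unless noted: active = normalized viability below 100% at a tested concentration; inactive = the rest.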
# How the values were obtained:
# [1] = viability loss in pontine glioma line – cell-based, SU-DIPG-XVII, MIPE5.0, CellTiter-Glo, qHTS, dose response (AID 1347060; cut-off not given, nearly all actives have AC50 up to about 26 µM;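 note: cells exposed to compound for 48 hours before viability readout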); conditions: CellTiter-Glo ATP luminescence
# [2] = viability loss in pontine glioma line – cell-based, SU-DIPG-XIII, MIPE4.0, CellTiter-Glo, qHTS, dose response (AID 1347061; cut-off not given, nearly all actives have AC50 up to about 37 µM;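 note: cells exposed to compound for 48 hours before readout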); conditions: CellTiter-Glo ATP luminescence
# [3] = viability loss in pontine glioma line – cell-based, JHH-DIPG-1, MIPE4.0, CellTiter-Glo, qHTS, dose response (AID 1347062; cut-off not given, nearly all actives have AC50 up to about 27 µM;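 note: cells exposed to compound for two days before readout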); conditions: JHH-DIPG-1 viability, CellTiter-Glo ATP luminescence
# [4] = viability loss in pontine glioma line – cell-based, SU-DIPG-IV, MIPE4.0, CellTiter-Glo, qHTS, dose response (AID 1347063; cut-off not given, nearly all actives have AC50 up to about 30 µM;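 note: compound exposure lasted 48 hours before the viability readout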); conditions: CellTiter-Glo ATP luminescence
# [5] = viability loss in pontine glioma line – cell-based, SU-DIPG-XIII, MIPE5.0, CellTiter-Glo, qHTS, dose response (AID 1347064; cut-off not given, nearly all actives have AC50 up to about 23 µM;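 note: cells exposed to compound for 48 hours before the viability read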); conditions: CellTiter-Glo ATP luminescence
# [6] = viability loss in pontine glioma line – cell-based, SU-DIPG-XXV, MIPE5.0, CellTiter-Glo, qHTS, dose response (AID 1347065; cut-off not given, nearly all actives have AC50 up to about 26 µM;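 note: cells exposed to compound for 48 hours before ATP readout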); conditions: CellTiter-Glo ATP luminescence
# [7] = growth inhibition of DIPG cells – cell-based, MIPE4.0 library, CellTiter-Glo luminescence, qHTS (AID 1347066; cut-off not given, nearly all actives have AC50 up to about 30 µM;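 note: cells exposed to compound for 48 hours before readout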); conditions: SU-DIPG-VI viability, CellTiter-Glo ATP luminescence
# [8] = JHH-DIPG-1 glioma cell viability, MIPE5.0 library, CellTiter-Glo luminescence, qHTS (AID 1347067; cut-off not given, nearly all actives have AC50 up to about 26 µM;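 note: cells exposed to compound for 48 hours before readout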); conditions: JHH-DIPG-1 glioma viability, CellTiter-Glo ATP luminescence
# [9] = growth inhibition of DIPG cells – cell-based, MIPE5.0 library, qHTS (AID 1347068; cut-off not given, nearly all actives have IC50 up to about 30 µM;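 note: cells exposed to compound for 48 hours before viability readout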); conditions: SU-DIPG-XXV viability
# [10] = viability loss with induced miR-34 in A549 – imaging, A549 dox-inducible miR-34, nuclei and caspase counts, primary screen (AID 1347080;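 active = compounds whose cell count with miR-34 switched on is under 0.7 times the count with it off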); conditions: A549 miR-34 inducible, Hoechst nuclei count, 48 h
# [11] = compounds altering HSF1 focus formation in cells – imaging, Selleck Cancer Library (AID 1347162; in the data active = plate-normalised HSF1 focus index below about 0.46); conditions: human cells, HSF1 nuclear foci imaging, at 10 µM; SSMD: measured here: HSF1 foci SSMD mean; cell count: measured here: cell number; plate-normalised HSF1 focus index: stronger effect = lower value
# [12] = MELAS cybrid and Rieske KO viability enhancers – cell-based, MELAS cybrids, Rieske KO mouse fibroblasts, CellTiter-Glo, primary screen (AID 1508586;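 active = mean z-score across replicates of 1.96 or higher in either the MELAS or the Rieske mutant cell line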;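 note: z relative to plate mean and SD of compound and empty wells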); conditions: low glucose
# [13] = drug combination growth inhibition, ovarian cancer – cell-based, oncology-focused library, rucaparib conditional, profiling panel (AID 1508598); conditions: patient-derived ovarian cancer cells, CellTiter-Glo viability, 144 h, stronger effect = lower value
# [14] = growth inhibition, single agent or in combination, cell-based, chromothripsis tumors, cisplatin or BGB combos (AID 1671449; in the data active = inhibition above about 80%;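 note: cells exposed for 96 hours; 0% = vehicle DMSO and 100% = killing by high DMSO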); conditions: LFS_MB_P medulloblastoma cells
# [15] = growth inhibition, single agent and combos, cell-based, chromothripsis tumors, cisplatin or BGB combos (AID 1671450; in the data active = inhibition above about 80%;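 note: cells exposed to compound for four days; 0% = vehicle DMSO and 100% = cell killing by high DMSO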); conditions: HDN33 neuroblastoma cells, stronger effect = higher value
# [16] = growth inhibition, single agents and combos, ICB984, cell-based, cisplatin or BGB combos, synergistic combos for chromothripsis tumors (AID 1671451; call rule not given here;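 note: cells exposed for 96 hours before readout; 0% = vehicle DMSO and 100% = killing by high DMSO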); conditions: ICB984 medulloblastoma cells, drug combinations, stronger effect = higher value
# [17] = growth inhibition, single agents and combos, HTB85, cell-based, BGB or cisplatin IC20 combos, synergistic combos for chromothripsis tumors (AID 1671453; in the data active = inhibition above about 80%;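 note: cells exposed for 96 hours before readout; 0% = vehicle DMSO and 100% = high DMSO killing control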); conditions: HTB85 osteosarcoma cells, drug combinations, stronger effect = higher value
# [18] = growth inhibition, MDA-MB-436, cell-based, BGB or cisplatin combos, synergistic combos for chromothripsis tumors (AID 1671458; call rule not given here;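 note: cells exposed for 96 hours; 0% = vehicle DMSO and 100% = killing by high DMSO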); conditions: MDA-MB-436 breast carcinoma growth inhibition, drug combinations, stronger effect = higher value
# [19] = BT084 cell growth, single and combined drugs, ICGC_MB145, cisplatin and BGB IC40 combos (AID 1671461; in the data active = inhibition above about 80%;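 note: cells exposed to drugs for 96 hours; 0% = vehicle DMSO and 100% = high DMSO full killing control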); conditions: BT084 medulloblastoma cells, drug combinations, stronger effect = higher value
# [20] = RCMB18 cell growth, single agent and combined, cisplatin and BGB IC40 combos (AID 1671462; in the data active = inhibition above about 80%;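 note: cells exposed to compound for four days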); conditions: RCMB18 medulloblastoma cells, stronger effect = higher value
structure (smiles),measurement,setting,value
Nc1ccc(-c2ccc3ncc4ccc(=O)n(-c5cccc(C(F)(F)F)c5)c4c3c2)cn1,AC50,[1],93.4 nM (active)
same,AC50,[2],132 nM (active)
same,AC50,[3],74.3 nM (active)
same,AC50,[4],33.2 nM (active)
same,AC50,[5],23.5 nM (active)
same,AC50,[6],20.9 nM (active)
same,AC50,[7],187 nM (active)
same,AC50,[8],166 nM (active)
same,IC50,[9],235 nM (active)
same,fold change,"[10]; stronger effect = lower value, cell number ratio, induced over uninduced",1 (inactive)
same,fold change,[10]; measured here: relative caspase fold change +Dox/-Dox,1.14
same,cell count,"[10]; measured here: total cells with miR-34 induction, stronger effect = lower value",1420
same,cell count,[10]; measured here: total cells without miR-34 induction,1410
same,SSMD,[11],2.81
same,cell count,[11],6780
same,plate-normalised HSF1 focus index,[11],1.15 (inactive)
same,z-score,"[12]; MELAS cybrid survival, CellTiter-Glo 48 h, stronger effect = higher value",3.27 (active)
same,z-score,"[12]; Rieske KO mouse fibroblast survival, CellTiter-Glo 72 h",-0.678
same,viability,"[13]; at 0.000305 µM, OCI-C5x cells, with rucaparib 10 µM, 100% = cells with rucaparib alone",117% (inactive)
same,viability,"[13]; at 0.000305 µM, OCI-C5x cells, without rucaparib",112% (inactive)
same,viability,"[13]; at 0.000305 µM, OCI-P5x cells, with rucaparib 20 µM, 100% = cells with rucaparib alone",87.4% (active)
same,viability,"[13]; at 0.000305 µM, OCI-P5x cells, without rucaparib",87.8% (active)
same,viability,"[13]; at 0.00122 µM, OCI-C5x cells, with rucaparib 10 µM, 100% = cells with rucaparib alone",107% (inactive)
same,viability,"[13]; at 0.00122 µM, OCI-C5x cells, without rucaparib",119% (inactive)
same,viability,"[13]; at 0.00122 µM, OCI-P5x cells, with rucaparib 20 µM, 100% = cells with rucaparib alone",89.2% (active)
same,viability,"[13]; at 0.00122 µM, OCI-P5x cells, without rucaparib",90.5% (active)
same,viability,"[13]; at 0.00488 µM, OCI-C5x cells, with rucaparib 10 µM, 100% = cells with rucaparib alone",118% (inactive)
same,viability,"[13]; at 0.00488 µM, OCI-C5x cells, without rucaparib",83.6% (active)
same,viability,"[13]; at 0.00488 µM, OCI-P5x cells, with rucaparib 20 µM, 100% = cells with rucaparib alone",79.7% (active)
same,viability,"[13]; at 0.00488 µM, OCI-P5x cells, without rucaparib",60.8% (active)
same,viability,"[13]; at 0.0195 µM, OCI-C5x cells, with rucaparib 10 µM, 100% = cells with rucaparib alone",113% (inactive)
same,viability,"[13]; at 0.0195 µM, OCI-C5x cells, without rucaparib",72% (active)
same,viability,"[13]; at 0.0195 µM, OCI-P5x cells, with rucaparib 20 µM, 100% = cells with rucaparib alone",70.7% (active)
same,viability,"[13]; at 0.0195 µM, OCI-P5x cells, without rucaparib",49.8% (active)
same,viability,"[13]; at 0.0781 µM, OCI-C5x cells, with rucaparib 10 µM, 100% = cells with rucaparib alone",109% (inactive)
same,viability,"[13]; at 0.0781 µM, OCI-C5x cells, without rucaparib",92.2% (active)
same,viability,"[13]; at 0.0781 µM, OCI-P5x cells, with rucaparib 20 µM, 100% = cells with rucaparib alone",77.9% (active)
same,viability,"[13]; at 0.0781 µM, OCI-P5x cells, without rucaparib",63.5% (active)
same,viability,"[13]; at 0.313 µM, OCI-C5x cells, with rucaparib 10 µM, 100% = cells with rucaparib alone",109% (inactive)
same,viability,"[13]; at 0.313 µM, OCI-C5x cells, without rucaparib",89.4% (active)
same,viability,"[13]; at 0.313 µM, OCI-P5x cells, with rucaparib 20 µM, 100% = cells with rucaparib alone",73.5% (active)
same,viability,"[13]; at 0.313 µM, OCI-P5x cells, without rucaparib",65.9% (active)
same,viability,"[13]; at 1.25 µM, OCI-C5x cells, with rucaparib 10 µM, 100% = cells with rucaparib alone",62.2% (active)
same,viability,"[13]; at 1.25 µM, OCI-C5x cells, without rucaparib",70.5% (active)
same,viability,"[13]; at 1.25 µM, OCI-P5x cells, with rucaparib 20 µM, 100% = cells with rucaparib alone",67.9% (active)
same,viability,"[13]; at 1.25 µM, OCI-P5x cells, without rucaparib",54.1% (active)
same,viability,"[13]; at 5 µM, OCI-C5x cells, with rucaparib 10 µM, 100% = cells with rucaparib alone",33.1% (active)
same,viability,"[13]; at 5 µM, OCI-C5x cells, without rucaparib",29.5% (active)
same,viability,"[13]; at 5 µM, OCI-P5x cells, with rucaparib 20 µM, 100% = cells with rucaparib alone",10.8% (active)
same,viability,"[13]; at 5 µM, OCI-P5x cells, without rucaparib",14.6% (active)
same,inhibition,"[14]; at 0.5 µM, stronger effect = higher value",5.33% (inactive)
same,inhibition,"[14]; measured here: combination with BGB IC20, at 0.005 µM",-20%
same,inhibition,"[14]; measured here: combination with BGB IC40, at 0.005 µM",59.9%
same,inhibition,"[14]; measured here: combination with BGB IC40, at 0.05 µM",-36.1%
same,inhibition,"[14]; measured here: combination with cisplatin, at 0.5 µM, stronger effect = higher value",3.19%
same,inhibition,"[14]; measured here: combination with cisplatin, at 5 µM, stronger effect = higher value",92.6%
same,inhibition,"[15]; BGB combo, at 5 µM",89.3%
same,inhibition,[15]; at 0.5 µM,32.1% (inactive)
same,inhibition,"[15]; cisplatin combo, at 5 µM",93.5%
same,inhibition,"[15]; measured here: with BGB IC20 combination, at 0.5 µM",14.7%
same,inhibition,"[15]; measured here: with cisplatin IC20 combination, at 0.5 µM",43.5%
same,inhibition,"[15]; single agent, at 5 µM",91.8%
same,inhibition,"[16]; BGB IC20 combo, at 0.005 µM",18.5%
same,inhibition,"[16]; BGB IC40 combo, at 0.005 µM",13.6%
same,inhibition,"[16]; BGB IC40 combo, at 0.05 µM",80.5%
same,inhibition,[16]; at 0.5 µM,-14.5% (inactive)
same,inhibition,"[16]; cisplatin combo, at 0.05 µM",79.9%
same,inhibition,"[16]; cisplatin combo, at 0.5 µM",-13.5%
same,inhibition,"[16]; cisplatin combo, at 5 µM",-13.1%
same,inhibition,"[16]; measured here: 5 uM single agent, at 5 µM",-7.65%
same,inhibition,[17]; at 0.5 µM,27.1% (inactive)
same,inhibition,"[17]; measured here: with BGB IC20, at 0.5 µM",35.5%
same,inhibition,"[17]; measured here: with BGB IC20, at 5 µM",78%
same,inhibition,"[17]; measured here: with cisplatin IC20, at 0.5 µM",16.8%
same,inhibition,"[17]; measured here: with cisplatin IC20, at 5 µM",94.9%
same,inhibition,"[17]; single agent, at 5 µM",79.3%
same,inhibition,[18]; at 0.5 µM,12% (inactive)
same,inhibition,"[18]; measured here: BGB combination, at 0.5 µM",0.276%
same,inhibition,"[18]; measured here: BGB combination, at 5 µM",32.6%
same,inhibition,"[18]; measured here: cisplatin combination, at 0.5 µM",-4.07%
same,inhibition,"[18]; measured here: cisplatin combination, at 5 µM",57.7%
same,inhibition,[19]; at 0.5 µM,21.2% (inactive)
same,inhibition,"[19]; cisplatin combination, at 0.5 µM",28.2%
same,inhibition,"[19]; cisplatin combination, at 5 µM",33.5%
same,inhibition,"[19]; measured here: BGB IC40 combination 0.05 uM, at 0.05 µM",-29.9%
same,inhibition,"[19]; single agent, at 5 µM",41.3%
same,inhibition,[20]; at 0.5 µM,16.5% (inactive)
same,inhibition,"[20]; cisplatin combo, at 5 µM",59.1%
same,inhibition,"[20]; measured here: BGB IC40 combination, at 0.05 µM",-1.59%
same,inhibition,"[20]; measured here: combination with cisplatin, at 0.5 µM",23.5%
same,inhibition,"[20]; single agent, at 5 µM",62.1%
